Screening data from PubChem BioAssay.
Shown are actives, neighbours in structure and some others; about 12% of the full set was active somewhere.
PLK1 PBD inh: qHTS for Inhibitors of PLK1-PDB (polo-like kinase 1 - polo-box domain): Primary Screen; Serine/threonine-protein kinase PLK1 (Homo sapiens), P53350; Plk1 PBD binding of FITC phosphopeptide, fluorescence polarization; Potency, µM, hits mostly inhibitors; actives 2.8% (n = 360,000); AID 720504, 2013; note: series mostly up to about 57 µM; nearly all actives have a fitted effect of over 65% in size
JMJD2A Tudor inh: qHTS Assay for Inhibitors of JMJD2A-Tudor Domain; Potency, µM (titrated, usually from 114 µM), most hits filed as inhibitors; actives 4.4% (n = 390,000); AlphaScreen JMJD2A-Tudor / H3K4me3 peptide binding; Lysine-specific demethylase 4A (Homo sapiens), O75164; note: nearly all actives have a fitted effect of over 50% in size
Sfp inh: qHTS Assay for Inhibitors of Bacillus subtilis Sfp phosphopantetheinyl transferase (PPTase); actives 3.5% (n = 310,000); Biochemical Sfp PPTase activity, qHTS; Potency, µM, most hits filed as inhibitors;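 note: the enzyme is Sfp with the accession as filed and its product quenches rhodamine fluorescence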
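Sfp 15 nM + cpd, 15 min RT; start w/ rhodamine-CoA 5 uM, BHQ-2-YbbR 12.5 uM (final); 50 mM Hepes pH 7.6, 10 mM MgCl2, 0.01% NP-40, 0.01% BSA; read 525/598 nm at 0 and 30 min.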
BAZ2B inh: qHTS Assay for Inhibitors of BAZ2B; Potency, µM (top dose mostly 114 µM), most hits filed as inhibitors; actives 4.4% (n = 360,000); AlphaScreen BAZ2B-H3K14Ac peptide displacement; Bromodomain adjacent to zinc finger domain protein 2B (Homo sapiens), Q9UIF8; note: nearly all actives have a fitted effect of over 60% in size
Target sequence (Q9UIF8 whole entry, looked up, the tested form may be a part): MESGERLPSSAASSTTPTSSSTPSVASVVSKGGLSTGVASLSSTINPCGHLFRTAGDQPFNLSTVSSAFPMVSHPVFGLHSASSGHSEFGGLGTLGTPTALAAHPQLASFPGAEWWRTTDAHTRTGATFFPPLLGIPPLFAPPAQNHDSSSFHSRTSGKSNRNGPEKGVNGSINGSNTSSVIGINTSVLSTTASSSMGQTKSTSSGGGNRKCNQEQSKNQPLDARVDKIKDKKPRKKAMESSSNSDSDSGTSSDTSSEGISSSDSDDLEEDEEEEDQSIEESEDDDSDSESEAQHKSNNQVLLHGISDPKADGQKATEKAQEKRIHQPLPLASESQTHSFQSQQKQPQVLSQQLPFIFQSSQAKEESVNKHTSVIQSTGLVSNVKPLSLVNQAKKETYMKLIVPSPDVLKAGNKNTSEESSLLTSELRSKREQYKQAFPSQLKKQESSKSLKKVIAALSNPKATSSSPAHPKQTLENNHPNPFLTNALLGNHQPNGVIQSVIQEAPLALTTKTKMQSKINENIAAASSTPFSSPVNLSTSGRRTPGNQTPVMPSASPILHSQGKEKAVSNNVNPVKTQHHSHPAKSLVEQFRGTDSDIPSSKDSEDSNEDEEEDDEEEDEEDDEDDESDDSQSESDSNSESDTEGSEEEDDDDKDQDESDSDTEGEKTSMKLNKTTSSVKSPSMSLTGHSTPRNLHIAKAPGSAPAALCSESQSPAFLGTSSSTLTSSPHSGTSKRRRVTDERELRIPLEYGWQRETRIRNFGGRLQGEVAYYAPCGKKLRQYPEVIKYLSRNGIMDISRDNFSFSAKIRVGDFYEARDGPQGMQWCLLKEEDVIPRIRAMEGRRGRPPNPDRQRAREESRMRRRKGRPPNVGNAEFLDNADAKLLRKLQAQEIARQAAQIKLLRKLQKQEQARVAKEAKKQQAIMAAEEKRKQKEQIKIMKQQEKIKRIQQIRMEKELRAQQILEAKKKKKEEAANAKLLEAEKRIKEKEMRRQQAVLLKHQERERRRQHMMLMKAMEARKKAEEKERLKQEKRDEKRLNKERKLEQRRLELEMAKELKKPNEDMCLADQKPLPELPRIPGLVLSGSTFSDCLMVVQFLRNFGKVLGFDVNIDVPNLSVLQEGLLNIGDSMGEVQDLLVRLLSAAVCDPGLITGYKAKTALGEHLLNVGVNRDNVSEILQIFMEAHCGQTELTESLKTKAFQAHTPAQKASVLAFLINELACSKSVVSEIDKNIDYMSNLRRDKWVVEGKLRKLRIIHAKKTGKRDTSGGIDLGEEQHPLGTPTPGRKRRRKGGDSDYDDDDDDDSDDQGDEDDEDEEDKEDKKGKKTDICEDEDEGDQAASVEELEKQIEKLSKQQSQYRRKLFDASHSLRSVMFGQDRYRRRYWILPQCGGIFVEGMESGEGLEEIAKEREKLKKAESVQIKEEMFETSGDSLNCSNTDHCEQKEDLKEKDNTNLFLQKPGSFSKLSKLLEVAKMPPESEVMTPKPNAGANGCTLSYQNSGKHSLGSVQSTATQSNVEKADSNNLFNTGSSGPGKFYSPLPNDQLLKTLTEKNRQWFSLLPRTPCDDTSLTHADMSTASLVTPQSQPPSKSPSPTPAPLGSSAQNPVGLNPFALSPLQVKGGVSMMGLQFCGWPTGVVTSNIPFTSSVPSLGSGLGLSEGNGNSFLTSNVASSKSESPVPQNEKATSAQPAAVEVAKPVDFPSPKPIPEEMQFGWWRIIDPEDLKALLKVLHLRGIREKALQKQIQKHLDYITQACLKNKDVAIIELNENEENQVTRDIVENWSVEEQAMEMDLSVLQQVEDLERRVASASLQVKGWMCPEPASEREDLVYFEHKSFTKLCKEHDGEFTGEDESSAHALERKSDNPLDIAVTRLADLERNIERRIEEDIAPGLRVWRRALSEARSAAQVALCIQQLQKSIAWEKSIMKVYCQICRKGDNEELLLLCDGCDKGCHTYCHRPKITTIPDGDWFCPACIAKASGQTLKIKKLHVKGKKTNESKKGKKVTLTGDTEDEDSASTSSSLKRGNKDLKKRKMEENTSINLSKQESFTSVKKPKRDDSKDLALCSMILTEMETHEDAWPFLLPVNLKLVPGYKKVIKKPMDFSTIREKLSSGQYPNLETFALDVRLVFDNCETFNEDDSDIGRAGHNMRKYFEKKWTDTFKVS
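AlphaScreen displacement of biotin-H3(5-23)K14Ac peptide (50 nM final) from BAZ2B (50 nM final) in PBS pH 7.4, 0.01% Tween-20; complex preformed 30 min RT, then compounds (top 110 uM) 30 min RT, beads 20 min dark.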
HP1b chromo inh: HTS for Inhibitors of HP1-beta Chromodomain Interactions with Methylated Histone Tails. AlphaScreen HP1-beta / biotin-H3K9me3 peptide binding. Potency, µM (titrated, usually from 114 µM), hits mostly inhibitors. actives 0.56% (n = 390,000). AID 540317, 2011; note: nearly all actives have a fitted effect of over 70% in size
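HP1-beta protein (50 nM final) preincubated 30 min at room temperature with biotinylated H3(1-18)K9me3 peptide (50 nM) in PBS pH 7.4, 0.01% Tween-20, then compound added for 30 min. AlphaScreen streptavidin donor/nickel chelate acceptor beads (10 ug/mL final), 30 min dark, luminescence read.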
G9a inh: qHTS Assay for Inhibitors of Histone Lysine Methyltransferase G9a. Histone-lysine N-methyltransferase EHMT2 (Homo sapiens), Q96KQ7. G9a H3K9 monomethylation, AlphaScreen, 2 h. Potency, µM (highest dose often 102 µM), usual class: inhibitors. actives 8.8% (n = 350,000). AID 504332, 2011; note: nearly all actives have a fitted effect of over 75% in size
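Enzyme 20 nM + cpd, 15 min RT; add b-H3K9 pep 500 nM / SAM 20 uM; 2 h RT; anti-H3K9me1 Ab 0.5 ug/mL + SA donor / anti-rabbit acceptor beads 20 ug/mL each, 10 min; AlphaScreen read.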
Of the large screens only hits and unclear results are named; the others gave an inactive call; ! = a repeat was not active. Calls come from the whole dose curve; as a rule, active = well fitted curve in the direction sought with a large enough effect; inconclusive = small, poorly fitted or top-dose-only effect, or another doubt; inactive = no such curve, though single readings can be large; an effect the other way counts as inactive or inconclusive.

O=C(CCN1CCCC1Cc1ccccc1)c1ccc2c(c1)OCCO2 (stereo unspecified)	PLK1 PBD inh 21µM, JMJD2A Tudor inh 89µM, Sfp inh 50µM, BAZ2B inh inconclusive, HP1b chromo inh inconclusive, G9a inh 2.8µM
Cc1cc(C)nc(SC2c3cccc4cccc(c34)C2NS(=O)(=O)c2ccccc2)n1 (stereo unspecified)	none
CCn1c(C(=O)N2CCC(C(=O)NCc3ccc4c(c3)OCO4)CC2)cc2sccc21	JMJD2A Tudor inh inconclusive, G9a inh 44.7µM
CCOC(=O)C(=O)NNc1cccc(C)c1C	G9a inh 0.631µM
Cc1cccc(C(=O)NCCc2n[nH]c(=S)n2C)c1	JMJD2A Tudor inh inconclusive, Sfp inh inconclusive, G9a inh 11.2µM
CC(Sc1ccccc1)C(=O)NCCc1ccccc1 (stereo unspecified)	none
CCOP(=O)(O)c1ccccc1OCCOCCOc1ccccc1P(=O)(O)OCC	JMJD2A Tudor inh inconclusive, BAZ2B inh inconclusive, G9a inh 56µM
Cc1ccc(-n2c(=O)[nH]c3sc4c(c3c2=O)CCCC4)cc1	none (no result: PLK1 PBD inh, Sfp inh)
COc1ccc(Cl)cc1NC(=O)Cn1c(=O)n(Cc2ccc(F)cc2)c(=O)c2cccnc21	none (no result: PLK1 PBD inh, Sfp inh)
Fc1cccc(Cl)c1/C=N/Nc1ccccn1	none
COc1ccc2[nH]cc(CCNc3ncncc3-c3cccc(C#N)c3)c2c1	none (no result: PLK1 PBD inh, JMJD2A Tudor inh, BAZ2B inh, HP1b chromo inh)
CC1CN(CCOc2ccccc2C(C)C)CC(C)O1 (stereo unspecified)	JMJD2A Tudor inh 22µM, Sfp inh inconclusive, BAZ2B inh inconclusive, HP1b chromo inh inconclusive, G9a inh 10µM
CS(=O)(=O)N(Cc1ccccc1)c1ccccc1C(=O)N1CCN(c2ccccc2)CC1	BAZ2B inh inconclusive
COc1c(-c2ccccc2)oc2c(ccc3occc32)c1=O	none
NS(=O)(=O)c1ccc(Sc2nc3ccccc3s2)c([N+](=O)[O-])c1	JMJD2A Tudor inh inconclusive, G9a inh 44.7µM
COc1ccc(S(=O)(=O)/N=C2/C=CC(=O)C(C)=C2C)cc1	PLK1 PBD inh 24µM, Sfp inh 79µM, HP1b chromo inh inconclusive, G9a inh inconclusive
Cc1cc(C)n2nc(C(=O)NC(c3ccccc3)c3ccccc3)nc2n1	none
COc1ccc(-c2nc(C#N)c(N3CCc4ccccc4C3)o2)cc1OC	JMJD2A Tudor inh inconclusive, BAZ2B inh 7.08µM, G9a inh 28.2µM
Cn1c(C(=O)N2CCCC(C(=O)NCCc3ccccc3)C2)cc2sccc21 (stereo unspecified)	none (no result: G9a inh)
O=c1cc(-c2ccccc2Cl)oc2c([N+](=O)[O-])ccc(O)c12	none (no result: PLK1 PBD inh, JMJD2A Tudor inh, BAZ2B inh, HP1b chromo inh)
CCOc1ccc2nc(SCC(=O)NC(=O)NCc3ccco3)[nH]c2c1	BAZ2B inh inconclusive, G9a inh 50µM
Cn1c(SCC(=O)Nc2ccc3nc(SCC(=O)N4CCCC4)sc3c2)nnc1-c1ccc(N)cc1	PLK1 PBD inh inconclusive, BAZ2B inh inconclusive, G9a inh 10µM
N/C(=N\NC(=O)c1ccccc1)c1cc2ccccc2oc1=O	PLK1 PBD inh 21.2µM, JMJD2A Tudor inh inconclusive
O=[N+]([O-])c1ccc(Oc2cccc3cccnc23)c([N+](=O)[O-])c1	PLK1 PBD inh inconclusive, Sfp inh inconclusive, BAZ2B inh inconclusive, G9a inh inconclusive
O=C(NC(=S)Nc1ccccc1)c1csnn1	Sfp inh 50µM
O=C(O)[C@H](CC(=O)N1C[C@H]2CCCC[C@H]2C1)Cc1ccccc1	none (no result: PLK1 PBD inh, JMJD2A Tudor inh, BAZ2B inh, HP1b chromo inh)
CCOC(=O)C1CCN(C(=O)Nc2ccc(OC(F)(F)F)cc2)CC1	none
COc1ccc(O)c(/C=N/c2sc(C)c(C)c2C#N)c1	PLK1 PBD inh 29.9µM, JMJD2A Tudor inh 79.4µM, Sfp inh inconclusive, HP1b chromo inh inconclusive, G9a inh inconclusive
Cc1[nH]c2ccc(C(=O)N3CCN(c4ccccc4Cl)CC3)cc2c1C	JMJD2A Tudor inh 45µM, Sfp inh inconclusive, BAZ2B inh 22µM, HP1b chromo inh inconclusive, G9a inh inconclusive
COCCn1c(=O)[nH]c2cc(C(=O)NCCN3CCN(c4ccc(OC)cc4)CC3)ccc2c1=O	G9a inh 10µM
Nc1sc2c(c1C(=O)NC1CC1)CCCC2	PLK1 PBD inh 19µM, JMJD2A Tudor inh inconclusive, HP1b chromo inh inconclusive (no result: Sfp inh, BAZ2B inh, G9a inh)
COc1ccc(C(c2nnnn2Cc2ccccc2)N2CCN(C(=O)c3ccco3)CC2)cc1 (stereo unspecified)	G9a inh 56µM
COc1ccccc1-c1cnc(C(O)c2c(C)cc(C)cc2C)[nH]1 (stereo unspecified)	none (no result: JMJD2A Tudor inh, Sfp inh, BAZ2B inh, HP1b chromo inh, G9a inh)
COc1ccc(C(=O)CNC2=NCCC2)cc1	none (no result: BAZ2B inh)
Cc1[nH]n(-c2ccccc2)c(=O)c1/C=N/NC(=O)c1cccc([N+](=O)[O-])c1	none
Cc1ccc(CN(CCO)CCO)cc1	none
O=C(NCc1ccncc1)c1ccccc1Nc1ccc(SC(F)F)cc1	G9a inh 45µM
CCOc1ccc(CN2CCC(C(=O)N3CCN(c4ccccc4F)CC3)CC2)cc1OC	JMJD2A Tudor inh 7.08µM, BAZ2B inh inconclusive, HP1b chromo inh inconclusive, G9a inh 8.91µM
CC(C)c1ccc(-c2cc(C(=O)NN3CCN(C)CC3)c3ccccc3n2)cc1	JMJD2A Tudor inh inconclusive, Sfp inh 40µM, G9a inh 50µM
COc1cc(/C=C2/C(=O)N(c3ccc(Br)cc3)N=C2C)cc([N+](=O)[O-])c1O	G9a inh 79.4µM (no result: PLK1 PBD inh, JMJD2A Tudor inh, HP1b chromo inh)
